Sampled rows, rich in hits. Any-hit rate of the full collection: about 19%.
TDP1 cell noCPT: qHTS for Inhibitors of human tyrosyl-DNA phosphodiesterase 1 (TDP1): qHTS in cells in absence of CPT; hit rate 15% among 420,000; DT40 Tdp1-/- hTDP1 cells, no CPT, ATP luminescence, 48 h; Potency, µM (doses to about 46.2 µM), for the others: at the top dose activity change, negative = growth inhibition, hits mostly inhibitors; further: potency means the concentration at half of the fitted maximal effect; nearly all actives have a fitted effect of over 55% in size
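Compound effects on proliferation are scored in DT40 Tdp1-/-;hTDP1 cells in the absence of CPT. ATP levels (CellTiter-Glo luminescence) are recorded after a ≥48 hr, 37 °C incubation.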
ELG1 repair inh: qHTS screen for small molecules that inhibit ELG1-dependent DNA repair in human embryonic kidney (HEK293T) cells expressing luciferase-tagged ELG1 | HEK293T ELG1-luciferase reporter, luminescence, 16 h; DNA damage induced by 5-fluorouridine | hit rate 2.3% among 330,000 | Potency, µM (series often up to 46.1 µM), without a hit: at the highest dose activity change, negative = inhibition, hits mostly inhibitors; further: potency means the concentration at half of the fitted maximal effect; nearly all actives have a fitted effect of over 55% in size
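5-Fluorouridine DNA damage + compound/DMSO, 2,000 cells/well, 16 h, 37 °C/5% CO2. ONE-Glo, 30 min RT, luminescence. Readout = decrease in reporter signal.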
IL1B secr inh: qHTS for Inhibitors of Inflammasome Signaling: IL-1-beta AlphaLISA Primary Screen; activity change, % at 57.5 µM; THP-1 LPS/ATP IL-1B secretion, AlphaLISA, 16 h; active compounds read low; hit rate 4.7% among 360,000; in the data active means activity change below about -50%; inconclusive means mostly about -30% to -49%
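THP-1 cells pretreated 1 hr with compounds (up to 57.5 uM final), then stimulated with LPS (250 ng/mL final) plus ATP (1.25 mM final); secreted IL-1B measured by AlphaLISA after 16 hr, decreased signal indicating inhibition.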
TDP1 inh: qHTS Assay for Inhibitors of Tyrosyl-DNA Phosphodiesterase (TDP1); recombinant TDP1, AlphaScreen DNA substrate cleavage; hit rate 0.28% among 350,000; Tyrosyl-DNA phosphodiesterase 1 (Homo sapiens), Q9NUW8; Potency, µM (doses to about 130 µM), inactives show top-dose activity change, negative = inhibition, usual class: inhibitors; further: potency means the concentration at half of the fitted maximal effect; nearly all actives have a fitted effect of over 40% in size
Target sequence (Q9NUW8 whole entry, looked up): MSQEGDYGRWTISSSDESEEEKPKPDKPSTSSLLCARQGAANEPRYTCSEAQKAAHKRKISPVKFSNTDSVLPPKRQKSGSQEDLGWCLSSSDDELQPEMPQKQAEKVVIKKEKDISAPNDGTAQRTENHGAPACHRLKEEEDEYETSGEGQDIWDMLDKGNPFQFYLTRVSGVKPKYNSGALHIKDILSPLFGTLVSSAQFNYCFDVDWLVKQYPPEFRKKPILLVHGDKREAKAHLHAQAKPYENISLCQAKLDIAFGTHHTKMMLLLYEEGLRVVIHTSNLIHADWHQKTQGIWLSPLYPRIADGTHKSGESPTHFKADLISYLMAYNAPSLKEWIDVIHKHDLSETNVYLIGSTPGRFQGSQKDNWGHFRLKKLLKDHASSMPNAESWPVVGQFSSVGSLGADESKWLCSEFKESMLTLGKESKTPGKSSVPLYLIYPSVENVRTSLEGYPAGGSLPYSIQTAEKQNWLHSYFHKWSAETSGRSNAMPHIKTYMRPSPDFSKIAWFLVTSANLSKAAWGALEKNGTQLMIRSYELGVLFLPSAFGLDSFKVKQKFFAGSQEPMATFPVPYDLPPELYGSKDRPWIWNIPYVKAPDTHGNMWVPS
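AlphaScreen read-out: signal falls as enzyme removes the 3' tyrosine-FITC from a 5'-biotinylated DNA oligo (15 nM, 5 min, RT). Enzyme was E. coli-made recombinant Tdp1 at 1 nM, exposed to compound for 15 min beforehand; beads 10 ug/ml, 10 min.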
DT40 TDP1 CPT: qHTS for Inhibitors of human tyrosyl-DNA phosphodiesterase 1 (TDP1): qHTS in cells in presence of CPT. chicken DT40 Tdp1-/-;hTDP1 cells + 20 nM CPT, ATP luminescence, 48 h. Potency, µM (doses to about 46.2 µM), inactives show at the highest dose activity change, negative = growth inhibition, actives largely listed as inhibitors. hit rate 12% among 420,000; further: potency means the concentration at half of the fitted maximal effect; nearly all actives have a fitted effect of over 55% in size
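Chicken DT40 Tdp1-/- cells stably complemented with human TDP1 were seeded at 400 cells/well in medium containing 20 nM camptothecin, exposed to pin-transferred compounds, and grown at 37 °C for at least 48 hr. Viability was read as ATP luminescence.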
Giardia kill: Small Molecules that selectively kill Giardia lamblia: qHTS. activity change, % at 7.66 µM, hits read low. AID 540267, 2011. hit rate 0.15% among 340,000. Giardia lamblia trophozoite viability; in the data active means activity change below about -80%; inconclusive means between about -30% and that limit;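 further: parasites exposed to compound for two days anaerobically before the ATP read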
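Trophozoite viability was measured as ATP-dependent luminescence, read 15-30 min after reagent addition. Before that, parasites at 100 cells/well were exposed to compounds for 48 h, anaerobically, at 37 deg C.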
* = called active by the depositor; [ ] = remark or other dose. Unless noted, the call rests on the fitted dose curve; in most records, active means well fitted curve in the direction sought with a large enough effect; inconclusive means small, poorly fitted or top-dose-only effect, or another doubt; inactive means no such curve, though single readings can be large; an effect the other way counts as inactive or inconclusive. On the % scale 0 is the no-effect control and ±100 the full control effect.

What do the screens show for `CCOC(=O)c1ccc(NC(=S)N(CCCN2CCCCCC2)Cc2ccco2)cc1`?
TDP1 cell noCPT: inconclusive; ELG1 repair inh: -6%; IL1B secr inh: -66*; TDP1 inh: 1%; DT40 TDP1 CPT: inconclusive; Giardia kill: 18

Results for CCc1ccc(NC(=O)Cn2c(=O)n(CCC(=O)NCCc3ccc(OC)c(OC)c3)c(=O)c3ccccc32)cc1 ?
TDP1 cell noCPT: 3%; TDP1 inh: -1%; DT40 TDP1 CPT: -4%

Results for CSC(=S)NCc1cccnc1 ?
TDP1 cell noCPT: 3.3µM*; ELG1 repair inh: -3%; IL1B secr inh: -63*; TDP1 inh: -1%; DT40 TDP1 CPT: 2.9µM*; Giardia kill: 24

What do the screens show for `Cc1ccsc1/C=C(\C#N)C(=O)NC1CCS(=O)(=O)C1` (stereo not given)?
TDP1 cell noCPT: 11%; ELG1 repair inh: 9%; IL1B secr inh: 0; TDP1 inh: 1%; DT40 TDP1 CPT: -5%; Giardia kill: -20

Results for COc1ccccc1N1CCN(C(=O)c2cc(-c3ccc(C)cc3)on2)CC1 ?
TDP1 cell noCPT: inconclusive; ELG1 repair inh: inconclusive; IL1B secr inh: -1; TDP1 inh: 1%; DT40 TDP1 CPT: inconclusive; Giardia kill: 8

What do the screens show for `COC(=O)C1=C(C)N(Cc2ccccc2)C(=NCc2ccco2)N[C@H]1c1cccc(F)c1`?
TDP1 cell noCPT: 18µM*; ELG1 repair inh: 5%; IL1B secr inh: inconclusive; TDP1 inh: 1%; DT40 TDP1 CPT: 12µM*; Giardia kill: 6

How did NC(=O)c1ccccc1NC(=O)/C=C/c1cccc(Cl)c1 do in these assays?
TDP1 cell noCPT: -13%; ELG1 repair inh: inconclusive; IL1B secr inh: inconclusive; TDP1 inh: 4%; DT40 TDP1 CPT: -23%; Giardia kill: 6

What do the screens show for `CSCCC(NS(=O)(=O)c1ccc(Cl)cc1)C(=O)OCC(=O)c1c(C)[nH]c2ccccc12` (stereo not given)?
TDP1 cell noCPT: 15µM*; ELG1 repair inh: inconclusive; IL1B secr inh: -86*; TDP1 inh: -11%; DT40 TDP1 CPT: inconclusive; Giardia kill: -3

What do the screens show for `O=C(CSc1nc2ccccc2s1)N1c2ccccc2Sc2ccc(C(F)(F)F)cc21`?
TDP1 cell noCPT: 15µM*; ELG1 repair inh: -6%; IL1B secr inh: 29; TDP1 inh: 3%; DT40 TDP1 CPT: inconclusive; Giardia kill: 2

What do the screens show for `Cc1occc1C(=O)Nc1ccc(S(N)(=O)=O)cc1`?
TDP1 cell noCPT: inconclusive; ELG1 repair inh: 6%; IL1B secr inh: -2; TDP1 inh: -5%; DT40 TDP1 CPT: 23µM*; Giardia kill: 6

How did CC1Cn2c(C(=O)NCc3cccc(Br)c3)cc3cccc(c32)S1 (stereo not given) do in these assays?
TDP1 cell noCPT: inconclusive; TDP1 inh: -8%; DT40 TDP1 CPT: inconclusive

Results for CC(C)C1C(C#N)=C(N)Oc2n[nH]c(-c3cccs3)c21 (stereo not given) ?
TDP1 cell noCPT: 7%; ELG1 repair inh: -11%; IL1B secr inh: -10; TDP1 inh: 2%; DT40 TDP1 CPT: 3%; Giardia kill: -10

Results for Cc1ccc(C)c(Cn2c(O)c(N=NC(=S)Nc3ccccc3F)c3ccccc32)c1 ?
TDP1 cell noCPT: 2.9µM*; ELG1 repair inh: inconclusive; IL1B secr inh: -8; TDP1 inh: 7%; DT40 TDP1 CPT: 5.2µM*; Giardia kill: -6

Results for CC(C)c1ccc(N(CCc2ccccn2)C(=O)C(C)(C)C)cc1 ?
TDP1 cell noCPT: 15µM*; IL1B secr inh: 6; DT40 TDP1 CPT: 16µM*; Giardia kill: -6

What do the screens show for `COc1ccc(S(=O)(=O)N2CCN(c3ccccc3)CC2)cc1C(=O)N1CCCC1`?
TDP1 cell noCPT: -20%; ELG1 repair inh: -11%; IL1B secr inh: 10; TDP1 inh: 3%; DT40 TDP1 CPT: -1%; Giardia kill: 16

Results for COc1cc(CNCc2ccccn2)ccc1OCc1ccccc1Cl ?
TDP1 cell noCPT: inconclusive; ELG1 repair inh: -17%; IL1B secr inh: -18; TDP1 inh: 6%; DT40 TDP1 CPT: inconclusive; Giardia kill: 14

Results for NC(=O)c1ccccc1NC(=O)/C=C/c1c(Cl)cccc1Cl ?
TDP1 cell noCPT: 18µM*; ELG1 repair inh: inconclusive; IL1B secr inh: -22; TDP1 inh: -4%; DT40 TDP1 CPT: inconclusive; Giardia kill: 4

Results for Cc1cc(/C=N\NC(=O)COc2cccc3cccnc23)c(C)n1-c1ccccc1 ?
TDP1 cell noCPT: -20%; ELG1 repair inh: inconclusive; IL1B secr inh: -4; TDP1 inh: 0%; DT40 TDP1 CPT: inconclusive; Giardia kill: 7

How did CCOC(=O)c1c(C)[nH]c(CCC(=O)Nc2ccc(N(CC)CC)cc2C)c1C do in these assays?
TDP1 cell noCPT: inconclusive; TDP1 inh: 3%; DT40 TDP1 CPT: 13µM*

What do the screens show for `COc1ccc(NC(=O)Cn2nc(C(F)(F)F)c3c2CCCC3)c(OC)c1`?
TDP1 cell noCPT: inconclusive; ELG1 repair inh: -18%; IL1B secr inh: 28; TDP1 inh: 7%; DT40 TDP1 CPT: -33%; Giardia kill: -10

What do the screens show for `CCn1c(=O)[nH]c2cc(Cl)c(Cl)cc21`?
TDP1 cell noCPT: inconclusive; ELG1 repair inh: 22%; IL1B secr inh: 15; TDP1 inh: -11%[56.1 µM]; DT40 TDP1 CPT: -27%; Giardia kill: -8

Results for COc1ccccc1-c1cccc([C@@H]2C[C@H]3[C@H](CON3C)CN2Cc2ccccc2)c1 ?
TDP1 cell noCPT: 21µM*; IL1B secr inh: -2; DT40 TDP1 CPT: inconclusive; Giardia kill: 12

How did O=C(O)CCN1C(=O)C(=C2CCCCCC2)SC1=S do in these assays?
TDP1 cell noCPT: -5%; ELG1 repair inh: 0%; IL1B secr inh: 8; TDP1 inh: -1%; DT40 TDP1 CPT: -7%; Giardia kill: 1

What do the screens show for `O=C(N/N=C/C(Cl)=C/c1ccccc1)c1ccccn1`?
TDP1 cell noCPT: inconclusive; ELG1 repair inh: inconclusive; IL1B secr inh: -57*; TDP1 inh: -3%; DT40 TDP1 CPT: inconclusive; Giardia kill: 38

How did Cn1c(=O)[nH]c(=O)c2c1nc(N1CCN(Cc3ccccc3)CC1)n2CCCc1ccccc1 do in these assays?
TDP1 cell noCPT: 16µM*; ELG1 repair inh: inconclusive; IL1B secr inh: 1; TDP1 inh: 8%; DT40 TDP1 CPT: 12µM*; Giardia kill: 6

Results for COc1ccc([C@H]2CC(=O)C=C(c3ccc(SC)cc3)C2)cc1 ?
TDP1 cell noCPT: -27%; ELG1 repair inh: 0%; IL1B secr inh: -13; TDP1 inh: 0%; DT40 TDP1 CPT: inconclusive; Giardia kill: 1

Compound activity (PubChem BioAssay)
